# Assay results taken from the supplement of paper PMC7156485.
# Values joined by “and” are separate entries in the source; they are usually repeats but may differ in a detail not shown here. Identical values can stand only once. ± gives the standard deviation of the averaged measurements.
# System: TDF
# Experiment: cell number relative to DMSO (% of DMSO); higher = more cells (less growth inhibition / toxicity)
# Conditions: concentration: 10 µM; 24 h
# In short: (§1)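 HCC1569 and TDF cells were seeded at 800 per well in 384-well plates in RPMI with 10% FBS and treated with compounds at 10 µM for 24 h at 37 °C, in triplicate. After fixation in 3.7% formaldehyde, cells were stained with a rabbit anti-H1.0 antibody, an AlexaFluor 647 secondary and DAPI, and six fields per well were imaged at ×10. H1.0 nuclear intensity or cell number is given as percent of the plate control, using the median of replicates, with HCC1569 values smoothed for positional effects.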
# 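For H1.0 immunofluorescence intensity relative to DMSO in this document: TDF is a line of transformed human dermal fibroblasts of mesenchymal origin.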
# 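For cell number relative to DMSO in this document: TDF denotes transformed human dermal fibroblasts of mesenchymal origin.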
row,Compound,cell number
1,N#Cc1c(NC(=O)c2cccc3ccccc23)sc2c1CCCC2 [JNK Inhibitor IX],9.56
2,COc1cccc2oc(-c3ccccc3)cc(=O)c12 [5-Methoxyflavone],84.4
3,CN(C)CCOc1ccc(C(=C(CCCl)c2ccccc2)c2ccccc2)cc1 [Toremifene],104
4,CN1CCC(=C2c3ccccc3CC(=O)c3sccc32)CC1 [Ketotifen],102
5,CC(=O)Oc1ccccc1C(=O)Oc1ccc(CO[N+](=O)[O-])cc1 [4-[(nitrooxy)methyl]phenyl 2-(acetyloxy)benzoate],66.5
6,"CN(C)C(N)=NCCCC(N)C(=O)O.Cl (centres undefined) [N^G,N^G-Dimethylarginine hydrochloride]",96.5
7,FC(F)(F)c1cc(NC(=S)Nc2ccc(Br)cc2-c2nn[nH]n2)cc(C(F)(F)F)c1,85.6
8,CCCC(CCC)C(N)=O [2-propylpentanamide],106
9,"CCCCCC(O)CCC1C(O)CC(=O)C1CCCCCCC(=O)O (centres undefined) [13,14-Dihydro-prostaglandin E1]",104
10,COc1cc2nccc(Oc3ccc(NC(=O)Nc4cc(C)on4)c(Cl)c3)c2cc1OC.O [VEGFR Tyrosine Kinase Inhibitor IV],90.7
11,"O=c1cc(-c2ccccc2)oc2cc(O)c(O)cc12 [6,7-Dihydroxyflavone]",96.3
12,NC(N)=NCc1cccc(I)c1.NC(N)=NCc1cccc(I)c1.O=S(=O)(O)O [m-Iodobenzylguanidine hemisulfate],98.8
13,CC(=O)OC1C(=O)C2(C)C(O)CC3OCC3(OC(C)=O)C2C(OC(=O)c2ccccc2)C2(O)CC(OC(=O)C(O)C(NC(=O)c3ccccc3)c3ccccc3)C(C)=C1C2(C)C (centres undefined) [Taxol],10.1 ± 1.7
14,O=C(NC(Cc1ccccc1)C(=O)CCl)OCc1ccccc1 [Z-L-Phe chloromethyl ketone],52.5

# System: TDF
# Experiment: H1.0 immunofluorescence intensity relative to DMSO (% of DMSO); higher = stronger H1.0 induction, active = 120 or more
# Conditions: concentration: 10 µM; 24 h
# In short: as §1
row,Compound,H1.0 immunofluorescence intensity
1,"O=c1cc(-c2ccccc2)[nH]c2nc(Cl)ccc12 [7-Chloro-4-hydroxy-2-phenyl-1,8-naphthyridine]",141 (active)
2,Cl.Cl.N=C(N)c1ccc(N)cc1 [4-Aminobenzamidine dihydrochloride],92.2 (inactive)
3,CCCCCCCCCCCCCCCCCCOCC(COP(=O)([O-])OCC[N+](C)(C)C)OC(C)=O (centres undefined),92.5 (inactive)
4,COc1cc(O)c(C(=O)C=Cc2ccccc2)c(OC)c1 [Flavokawain B],93.6 (inactive)
5,CC(C)C(CO)Nc1nc(Nc2ccc(C(=O)O)c(Cl)c2)c2ncn(C(C)C)c2n1 (centres undefined) [Purvalanol B],93.1 (inactive)
6,COc1ccc(-c2cc(=O)c3c(OC)c(OC)c(OC)cc3o2)cc1OC [Sinensetine],93.9 (inactive)
7,CCCCCCCCCCCCCC(=O)NC(C)C(O)c1ccccc1 [D-erythro MAPP],100 (inactive)
8,O=c1cc(N2CCOCC2)oc2c(-c3ccccc3)cccc12,88 (inactive)
9,CNCCC(Oc1ccc(C(F)(F)F)cc1)c1ccccc1.Cl (stereo not drawn) [R-(-)-Fluoxetine hydrochloride],110 (inactive)
10,Cc1cccc(-c2[nH]c(C(C)(C)C)nc2-c2ccc3c(c2)OCO3)n1.Cl [TGF-b RI Inhibitor III],97.7 (inactive)
11,Cc1cnc(NC(=O)C2=C(O)c3ccccc3S(=O)(=O)N2C)s1 [Meloxicam],96.1 (inactive)
12,"O=C(O)COc1ccc(C(=O)c2cccs2)c(Cl)c1Cl [[2,3-dichloro-4-(2-thienylcarbonyl)phenoxy]acetic acid]",95.1 (inactive)
13,CC(=O)NC(CS)C(=O)O (centres undefined) [N-Acetyl-Cysteine],96.3 (inactive)
14,COc1ccc(Cl)cc1C(=O)NCCc1ccc(S(=O)(=O)NC(=O)NC2CCCCC2)cc1 [Glyburide],90.2 (inactive)
15,CC(C)NCC(O)COc1ccc(CC(N)=O)cc1 (stereo not drawn) [R(+)-Atenolol],90.9 (inactive)
16,O=c1c(-c2ccc(F)cc2)c(-c2ccncc2)[nH]n1-c1ccc(Cl)cc1 [p38 MAP Kinase Inhibitor],95.2 (inactive)
17,COc1ccc(/C=C\c2cc(OC)c(OC)c(OC)c2)cc1OP(=O)([O-])[O-].[Na+].[Na+],197 (active)
18,CN1CCN(C2Cc3ccccc3Sc3ccc(Cl)cc32)CC1.O=C(O)C=CC(=O)O (centres undefined) [Clorotepine maleate],106 (inactive)
19,O=C(O)c1cc(N(Cc2ccccc2O)Cc2ccccc2O)ccc1O [Lavendustin B],94.5 (inactive)
20,N#CC(=C(N)Sc1ccccc1N)C(C#N)=C(N)Sc1ccccc1N,94 (inactive) and 88.9 (inactive)

row,Compound,H1.0 immunofluorescence intensity
1,O=c1cc(-c2ccccc2)oc2cc(O)c(O)c(O)c12 [Baicalein],93.3 (inactive)
2,CCCCNc1ccc(C(=O)OCCN(C)C)cc1.Cl [Tetracaine hydrochloride],102 (inactive)
3,COc1cc(C(O)C(=O)O)ccc1O (centres undefined) [hydroxy(4-hydroxy-3-methoxyphenyl)acetic acid],94.8 (inactive)
4,CN(C)CCOC(=O)COc1ccc(Cl)cc1.Cl [Centrophenoxine hydrochloride],103 (inactive)
5,CC(=O)Oc1cc(C(C)C)c(OCCN(C)C)cc1C.Cl [Moxisylyte hydrochloride],91.4 (inactive)
6,NCC(O)(CS(=O)(=O)O)c1ccc(Cl)cc1 (centres undefined) [2-Hydroxysaclofen],97.7 (inactive)
7,N#Cc1c(NC(=O)c2cccc3ccccc23)sc2c1CCCC2 [JNK Inhibitor IX],163 (active)
8,COc1cccc2oc(-c3ccccc3)cc(=O)c12 [5-Methoxyflavone],100 (inactive)
9,CN(C)CCOc1ccc(C(=C(CCCl)c2ccccc2)c2ccccc2)cc1 [Toremifene],102 (inactive)
10,CN1CCC(=C2c3ccccc3CC(=O)c3sccc32)CC1 [Ketotifen],97.6 (inactive)
11,CC(=O)Oc1ccccc1C(=O)Oc1ccc(CO[N+](=O)[O-])cc1 [4-[(nitrooxy)methyl]phenyl 2-(acetyloxy)benzoate],110 (inactive)
12,"CN(C)C(N)=NCCCC(N)C(=O)O.Cl (centres undefined) [N^G,N^G-Dimethylarginine hydrochloride]",91.6 (inactive)
13,FC(F)(F)c1cc(NC(=S)Nc2ccc(Br)cc2-c2nn[nH]n2)cc(C(F)(F)F)c1,90.2 (inactive)
14,CCCC(CCC)C(N)=O [2-propylpentanamide],97 (inactive)
15,"CCCCCC(O)CCC1C(O)CC(=O)C1CCCCCCC(=O)O (centres undefined) [13,14-Dihydro-prostaglandin E1]",94.9 (inactive)
16,COc1cc2nccc(Oc3ccc(NC(=O)Nc4cc(C)on4)c(Cl)c3)c2cc1OC.O [VEGFR Tyrosine Kinase Inhibitor IV],94 (inactive)
17,"O=c1cc(-c2ccccc2)oc2cc(O)c(O)cc12 [6,7-Dihydroxyflavone]",98.5 (inactive)
18,NC(N)=NCc1cccc(I)c1.NC(N)=NCc1cccc(I)c1.O=S(=O)(O)O [m-Iodobenzylguanidine hemisulfate],98.1 (inactive)
19,CC(=O)OC1C(=O)C2(C)C(O)CC3OCC3(OC(C)=O)C2C(OC(=O)c2ccccc2)C2(O)CC(OC(=O)C(O)C(NC(=O)c3ccccc3)c3ccccc3)C(C)=C1C2(C)C (centres undefined) [Taxol],174 (active)
20,O=C(NC(Cc1ccccc1)C(=O)CCl)OCc1ccccc1 [Z-L-Phe chloromethyl ketone],120 (inactive)
